Rows were chosen to be rich in hits. Some 6.8% of all compounds tested hit in one or more screens of this group.
T cruzi growth-1: inhibitors of T. cruzi proliferation; AID 624255; 5.9% of 77,000 active; T. cruzi beta-gal in NIH3T3, GalScreen luminescence, 90 h; inhibition, % at 8.34 µM;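 active = mean inhibition above about 93%, with at least 55% of replicates each passing it, limit read from the data, passing the limit was not always enough; inconclusive = only one of those two conditions holds; inactive = neither condition holds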
Pf Dd2 growth: blocks growth of Plasmodium falciparum Dd2 parasites. P. falciparum Dd2 growth, SYBR Green, 72 h; stronger effect = lower value. activity change, % at 10 µM. 2.3% of 94,000 active; in the data active = activity change below about -80%; inconclusive = no clear call, values can overlap the other calls
C diff HTS: inhibitors of Clostridium difficile growth; Clostridium difficile clinical isolate growth, OD600, 24 h; stronger effect = lower value; growth activity, negative = inhibition, % at 16 µg/mL (by protocol); 0.25% of 86,000 active;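 active = mean growth activity at or below -80% and every replicate also at or below -80%; inconclusive = mean at or below -80% but some replicate above -80%; inactive = mean growth activity above -80%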;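 note: 0% = DMSO wells and -100% = levofloxacin 16 µg/mL wells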
T cruzi growth-2: blocks T. cruzi growth in NIH3T3 host cells. T. cruzi beta-gal in NIH3T3, GalScreen luminescence, 90 h. AID 651739. inhibition, % at 8.35 µM. shares compounds with T cruzi growth-1. 72% of 5,600 active;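 active = mean replicate inhibition above about 95% and at least 55% of replicates individually reaching it, limit read from the data; inconclusive = only one of the two criteria is met; inactive = neither criterion is met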
T cruzi growth-3: blocks T. cruzi growth in NIH3T3 host cells; T. cruzi beta-gal in NIH3T3, GalScreen luminescence, 90 h; inhibition, % at 2.09 µM; 21% of 5,600 active; shares compounds with T cruzi growth-1; AID 651740;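 active = mean inhibition above about 95%, with at least 55% of replicates also reaching it, limit read from the data; inconclusive = meets just one of the two conditions; inactive = meets neither condition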;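 note: plate controls were neutral control median for no effect and positive control median for full effect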
NIH3T3 tox: cytotoxicity in mouse NIH/3T3 fibroblasts. AID 651742. shares compounds with T cruzi growth-1. cytotoxicity (signal decrease), % at 8.35 µM. NIH/3T3 viability, CellTiter-Glo ATP luminescence, 90 h. 14% of 5,600 active;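 active = mean signal decrease across replicates above about 35% based on untreated-well scatter, with enough replicates individually passing, limit read from the data; inconclusive = no rule stated though some were filed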;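 note: 0% = median of neutral control wells and 100% = median of positive control wells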
3T3 cytotox 2: cytotoxicity in mouse NIH/3T3 fibroblasts; shares compounds with T cruzi growth-1; NIH/3T3 viability, CellTiter-Glo ATP luminescence, 90 h; inhibition, % at 24.9 µM; 56% of 5,600 active; AID 651744;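 active = mean loss of cell viability signal at or above a set limit, and enough replicates individually reaching it; inconclusive = meets only the mean limit or only the replicate share; inactive = meets neither condition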;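 note: 0% = median of neutral control wells and 100% = median of positive control wells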
The depositor's hits bear a star; ? = inconclusive; . = no result given.

SMILES	T cruzi growth-1	Pf Dd2 growth	C diff HTS	T cruzi growth-2	T cruzi growth-3	NIH3T3 tox	3T3 cytotox 2
O=C(C[C@@H]1CC[C@H](NC(=O)c2ccc3c(c2)OCO3)[C@H](CO)O1)NCc1ccc(Oc2ccccc2)cc1	-32	-9	0	.	.	.	.
COc1ccc2c3c(n(C)c2c1)[C@@H](CO)N(CC1CCCC1)CC31CCN(Cc2nccs2)CC1	.	-63	5	.	.	.	.
O=C(Nc1ccc(F)cc1)N[C@H]1CC[C@@H](CCNC(=O)c2cc(Cl)cc(Cl)c2)O[C@H]1CO	-68	-9	10	.	.	.	.
C[C@@H]1CN([C@H](C)CO)S(=O)(=O)c2ccc(/C=C/c3ccccc3)cc2O[C@H]1CN(C)C(=O)Nc1ccc(F)cc1	126*	-82*	19	109*	95	45*	89*
O=C(C[C@@H]1CC[C@@H]2[C@H](COC[C@@H](O)CN2Cc2ccc(Oc3ccccc3)cc2)O1)N1CCN(c2ccccc2)CC1	96*	-71	24	98*	67	11	32*
C[C@@H]1CN([C@@H](C)CO)S(=O)(=O)c2ccc(C#CC3CCCC3)cc2O[C@@H]1CN(C)C(=O)c1cccc(F)c1	118*	-40	.	102*	98*	19	106*
C[C@H](CO)N1C[C@H](C)[C@@H](CN(C)CC2CCCC2)Oc2cc(C#CCN(C)C)ccc2S1(=O)=O	.	-5	-5	.	.	.	.
CN(C)C(=O)c1cccc(-c2ccc([C@@H]3[C@@H](CO)N4C(=O)CN(C(=O)C5CCCC5)C[C@@H]34)cc2)c1	.	-14	-1	.	.	.	.
CN1C(=O)c2cc(NC(=O)c3cccc(F)c3)ccc2OC[C@@H]2O[C@@H](CC(=O)N3CCc4ccccc4C3)CC[C@@H]21	68	-14	0	.	.	.	.
COc1cccc(NC(=O)N2C[C@H](O)COC[C@@H]3O[C@H](CC(=O)NCc4ccccc4F)CC[C@H]32)c1	.	23	0	.	.	.	.
COc1ccc2c3c(n(C)c2c1)[C@H](CO)N(CC1CC1)CC31CCN(C(=O)CN(C)C)CC1	.	-42	5	.	.	.	.
CN1C(=O)c2cc(NC(=O)c3ccc(C(F)(F)F)cc3)ccc2OC[C@@H]2O[C@H](CC(=O)NC3Cc4ccccc4C3)CC[C@H]21	105*	-53	0	113*	46	16	?
C[C@@H]1CN([C@H](C)CO)C(=O)c2cc(NC(=O)Nc3ccc(F)cc3)ccc2O[C@@H]1CN(C)Cc1ccc(Oc2ccccc2)cc1	?	-14	69	96*	30	34	106*
CN1C(=O)c2cc(NS(=O)(=O)c3ccc(Cl)cc3)ccc2OC[C@@H]2O[C@H](CC(=O)N3CCc4ccccc4C3)CC[C@@H]21	107*	6	4	108*	58	-1	8
COc1ccc(NC(=O)Nc2ccc3c(c2)C(=O)N([C@H](C)CO)C[C@@H](C)[C@H](CN(C)Cc2ccc4c(c2)OCO4)OCCCC[C@@H](C)O3)cc1	101*	-83*	6	93	95	?	106*
C[C@@H]1CN([C@@H](C)CO)S(=O)(=O)c2ccc(C3=CCCC3)cc2O[C@H]1CN(C)CC1CCCC1	107*	-64	2	97*	82	41*	105*
COc1cccc(S(=O)(=O)N2CCCCN3[C@H](CO)[C@@H](c4ccc(-c5cccnc5)cc4)[C@@H]3C2)c1	94	-20	-28	.	.	.	.
COc1ccc(NC(=O)Nc2ccc3c(c2)C(=O)N([C@@H](C)CO)C[C@@H](C)[C@H](CN(C)C(=O)Nc2ccc4c(c2)OCO4)OCCCC[C@@H](C)O3)cc1	40	0	7	.	.	.	.
COc1ccc(S(=O)(=O)N(C)C[C@H]2OCCCC[C@@H](C)Oc3ccc(NC(=O)CCCCCC(=O)Nc4ccccc4N)cc3C(=O)N([C@H](C)CO)C[C@@H]2C)cc1	17	-63	2	.	.	.	.
C[C@@H]1CCCCO[C@H](CN(C)Cc2ccc(Cl)c(Cl)c2)[C@@H](C)CN([C@@H](C)CO)C(=O)c2cc(NC(=O)CCC(F)(F)F)ccc2O1	98*	-95*	3	?	114*	-15	106*
C[C@@H]1CN([C@@H](C)CO)S(=O)(=O)c2ccc(C#CC3CCCC3)cc2O[C@H]1CN(C)C(=O)c1cccc(F)c1	120*	?	.	91	100*	41*	106*
Cc1ccc(S(=O)(=O)N(C)C[C@@H]2Oc3ccc(NC(=O)CCCN(C)C)cc3CC(=O)N([C@@H](C)CO)C[C@H]2C)cc1	17	11	4	.	.	.	.
CCCC#Cc1ccc([C@@H]2[C@@H](CO)N3CCCCN(C(=O)c4ccc5c(c4)OCO5)C[C@@H]23)cc1	122*	-9	0	107*	76	38*	102*
C[C@@H]1CCCCO[C@@H](CN(C)C(=O)Nc2cccc3ccccc23)[C@@H](C)CN([C@@H](C)CO)C(=O)c2cc(NC(=O)NC3CCCCC3)ccc2O1	86	-80	-3	.	.	.	.
Cc1ccc(-c2ccc([C@H]3[C@H](CO)N4CCCCN(C(=O)c5ccc(F)cc5)C[C@@H]34)cc2)cc1	103*	4	33	?	41	22	106*
SMILES	T cruzi growth-1	Pf Dd2 growth	C diff HTS	T cruzi growth-2	T cruzi growth-3	NIH3T3 tox	3T3 cytotox 2
O=C(C1CCCC1)N1CCCCN2[C@H](CO)[C@H](c3ccc(-c4ccncc4)cc3)[C@H]2C1	87	5	-7	.	.	.	.
COc1ccc(S(=O)(=O)N(C)C[C@@H]2Oc3ncc(-c4ccc(F)cc4)cc3C(=O)N([C@H](C)CO)C[C@@H]2C)cc1	29	-75	0	.	.	.	.
O=C(c1ccccn1)N1CC2(C1)[C@@H](c1ccccc1)[C@@H](CO)N2C(=O)C1CCCC1	.	18	-2	.	.	.	.
CCC(=O)N1CC(=O)N2[C@H](C1)[C@H](c1ccc(C#CC3CCCC3)cc1)[C@@H]2CO	.	-21	-6	.	.	.	.
C[C@H]1CN([C@@H](C)CO)C(=O)c2cc(NC(=O)CCCCCC(=O)Nc3ccccc3N)ccc2O[C@@H]1CN(C)C	.	17	1	.	.	.	.
OC[C@H]1Nc2ccc(-c3ccccc3)cc2[C@H]2[C@@H]1CCN2Cc1ccc(F)cc1	104*	-76	-6	99*	113*	26	105*
CO[C@@H]1CN(C)C(=O)c2ccc(NS(=O)(=O)c3cccc(F)c3)cc2OC[C@H](C)N(Cc2cc(F)ccc2F)C[C@@H]1C	.	-23	.	.	.	.	.
COc1ccc(C#Cc2ccc3c(c2)[C@@H]2[C@@H](CCN2C(C)=O)[C@H](CO)N3)cc1	.	-36	-6	.	.	.	.
CO[C@H]1CN(C)C(=O)c2cc(NC(=O)NC(C)C)ccc2OC[C@@H](C)N(Cc2ccccn2)C[C@@H]1C	-12	17	.	.	.	.	.
COc1ccc(S(=O)(=O)Nc2ccc3c(c2)C(=O)N([C@H](C)CO)C[C@H](C)[C@H](CN(C)Cc2ccc(Cl)c(Cl)c2)OCCCC[C@H](C)O3)cc1	.	-59	15	.	.	.	.
C[C@@H]1CN([C@@H](C)CO)C(=O)c2cc(C#CCc3ccccc3)cnc2O[C@@H]1CN(C)C(=O)C1CCC1	23	-50	1	.	.	.	.

High-throughput results as filed in PubChem.
